The experiment relates to Trichoderma virens ATCC 9645. The experiment is described as follows: growth yield (OD600) relative to untreated control; higher = less growth inhibition. Particulars: compound concentration: 100 uM. A digest of the protocol:
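Trichoderma virens ATCC 9645 spores, from potato dextrose agar plates grown for 7 days, were brought to 15,000 spores ml^−1 in potato dextrose broth and dispensed as 100 μl aliquots into 96-well plates. Each aliquot received library compounds at 100 μM final, with or without a biocide at 200 ng ml^−1, before growth at 30 °C and OD600 readings on a BioTek EL800 at 40 h and 72 h. Growth is expressed relative to the control containing neither agent and represents means of duplicate screens.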

Data on 32 compounds can be found in the supplement of paper PMC8007513.

Counter-ions that a name gives are not always drawn. ± gives the standard error. About 75 (6%) of roughly 1,300 compounds showed an effect of 50% or more. The full list was thinned out, with strong results kept by preference.

Regarding `CCCCC[C@H](O)/C=C/[C@H]1[C@H](O)CC(=O)[C@@H]1CCCCCCC(=O)O` [Alprostadil], the growth yield reads like this: (40 h) 107 ± 8.4%; (72 h) 101 ± 6.2%.

As to `C[N+]1(C)CCC(OC(=O)C(O)(c2ccccc2)C2CCCC2)C1` (centres undefined) [Glycopyrrolate], the growth yield by setting is: (40 h) 96.26 ± 0.95%; (72 h) 90.72 ± 0.73%.

Regarding `CCN(CC)CCOc1ccc(C(=C(Cl)c2ccccc2)c2ccccc2)cc1` [Clomiphene citrate (Z,E)], the growth yield is, setting by setting: (40 h) 1.75 ± 1.1%; (72 h) 2.2 ± 0.1%.

Consider `OC(CCN1CCCCC1)(c1ccccc1)C1CC2C=CC1C2` (centres undefined) [Biperiden hydrochloride], for which the growth yield by setting is: (40 h) 104 ± 2.9%; (72 h) 105 ± 1.9%.

With `CN(CCOc1ccc(NS(C)(=O)=O)cc1)CCc1ccc(NS(C)(=O)=O)cc1` [Dofetilide], the growth yield amounted to 100 ± 5.9% (40 h) and 98.7 ± 4.3% (72 h).

Turning to `CCC(=O)O[C@@H](O[P@](=O)(CCCCc1ccccc1)CC(=O)N1C[C@H](C2CCCCC2)C[C@H]1C(=O)O)C(C)C` [Fosinopril], the growth yield was 109.8 ± 0.48% (40 h) and 103 ± 3.5% (72 h).

Regarding `N=C(N)N/N=C/c1c(Cl)cccc1Cl` [Guanabenz acetate], the growth yield is, setting by setting: (40 h) 91.5 ± 1.9%; (72 h) 90.7 ± 3.2%.

`CC=CC1=C(C(=O)O)N2C(=O)[C@@H](NC(=O)[C@H](N)c3ccc(O)cc3)[C@H]2SC1` [Cefprozil]: the growth yield (40 h) turned out to be 100 ± 1.4% and the growth yield (72 h) amounted to 92.7 ± 3.1%.

Turning to `CC(=O)N(CC(C)C(=O)O)c1c(I)cc(I)c(N)c1I` (centres undefined) [Iocetamic acid], the growth yield is, setting by setting: (40 h) 107 ± 1.6%; (72 h) 104 ± 1.1%.

In the case of `CC(=O)NCCCS(=O)(=O)O` [Acamprosate calcium], the growth yield by setting is: (40 h) 98.32 ± 0.48%; (72 h) 95.9 ± 1.7%.

On to `CN1CCCN=C1/C=C/c1cccc(O)c1` [Oxantel pamoate], for which the growth yield is, setting by setting: (40 h) 93.4 ± 0.64%; (72 h) 99.8 ± 1.1%.

For `OCC(O)CN1CCN(c2ccccc2)CC1` (racemic) [Dropropizine (R,S)], the growth yield reads like this: (40 h) 101 ± 1.6%; (72 h) 101.7 ± 0.63%.

`CN(C)CCOC(=O)COc1ccc(Cl)cc1` [Meclofenoxate hydrochloride]: the growth yield is 95.1 ± 2.1% (40 h) and 92.1 ± 3.6% (72 h).

As for `CN(C)CCOc1ccc(/C(=C(/CCCl)c2ccccc2)c2ccccc2)cc1` [Toremifene], the growth yield is, setting by setting: (40 h) 3.81 ± 0.32%; (72 h) 2.73 ± 0.21%.

With `CN1CCC(=C2c3ccccc3CCc3cccnc32)CC1` [Azatadine maleate], the growth yield by setting is: (40 h) 107 ± 7.9%; (72 h) 104 ± 4.2%.

Turning to `CN(C)[C@@H]1C(O)=C(C(N)=O)C(=O)[C@@]2(O)C(O)=C3C(=O)c4c(O)ccc(Cl)c4[C@@](C)(O)[C@H]3C[C@@H]12` [Chlortetracycline hydrochloride], the growth yield is 90.54 ± 0.32% (40 h) and 90.93 ± 0.32% (72 h).

On to `CCCCOc1ccc(C(=O)CCN2CCCCC2)cc1` [Dyclonine hydrochloride], for which the growth yield is, setting by setting: (40 h) 93.6 ± 3%; (72 h) 98.7 ± 1.6%.

As for `N=C(N)NC(=N)NCCc1ccccc1` [Phenformin hydrochloride], the growth yield by setting is: (40 h) 96.9 ± 1.9%; (72 h) 91.5 ± 2.7%.

Regarding `CNC(C)CCC=C(C)C` (centres undefined) [Isometheptene mucate], the growth yield by setting is: (40 h) 99.1 ± 3.8%; (72 h) 96.2 ± 4.3%.

Take `C=CCN1CCCC1CNC(=O)c1cc2nn[nH]c2cc1OC` (centres undefined) [Alizapride hydrochloride]: the growth yield is, setting by setting: (40 h) 108 ± 4.3%; (72 h) 109 ± 2.7%.

Regarding `COc1ccc(C(=O)NCc2ccc(OCCN(C)C)cc2)cc1OC` [Itopride], the growth yield by setting is: (40 h) 105 ± 5.7%; (72 h) 105 ± 3.7%.

`COc1ccccc1O` [Guaiacol]: the growth yield runs as follows: (40 h) 103.9 ± 0.95%; (72 h) 102.7 ± 0.32%.

Regarding `CCN(CC)CCOC(=O)C(c1ccccc1)c1ccccc1` [Adiphenine hydrochloride], the growth yield amounted to 98.8 ± 7.6% (40 h) and 96.9 ± 5.5% (72 h).

As for `CC(=O)OCC(=O)[C@@]1(O)[C@H](C)C[C@H]2[C@@H]3CCC4=CC(=O)C=C[C@]4(C)[C@@]3(F)[C@@H](O)C[C@@]21C` [Dexamethasone acetate], the growth yield is 102 ± 4% (40 h) and 103 ± 3.7% (72 h).

For the compound `CC[C@H]1OC(=O)C[C@@H](O)[C@H](C)[C@@H](O[C@@H]2O[C@H](C)[C@@H](O[C@H]3C[C@@](C)(O)[C@@H](O)[C@H](C)O3)[C@H](N(C)C)[C@H]2O)[C@@H](CC=O)C[C@@H](C)C(=O)/C=C/C(C)=C/[C@@H]1CO[C@@H]1O[C@H](C)[C@@H](O)[C@@H](OC)[C@H]1OC` [Tylosin], the growth yield reads like this: (40 h) 95.94 ± 0.32%; (72 h) 94.2 ± 1.9%.

Consider `CCC1NC(=O)c2cc(S(N)(=O)=O)c(Cl)cc2N1` (centres undefined) [Quinethazone], for which the growth yield by setting is: (40 h) 114 ± 1.4%; (72 h) 107 ± 1.1%.

For `O=C1c2c(O)ccc(O)c2C(=O)c2c(NCCNCCO)ccc(NCCNCCO)c21` [Mitoxantrone dihydrochloride], the growth yield stood at 2.86 ± 2.9% (40 h) and 0.21 ± 0.21% (72 h).

With `CCCCc1oc2ccc(NS(C)(=O)=O)cc2c1C(=O)c1ccc(OCCCN(CCCC)CCCC)cc1` [Dronedarone hydrochloride], the growth yield (40 h) turned out to be 6.19 ± 1.8% and the growth yield (72 h) came out at 1.99 ± 0.52%.

On to `NCc1ccc(S(N)(=O)=O)cc1` [Mafenide hydrochloride], for which the growth yield reads like this: (40 h) 107 ± 2.5%; (72 h) 111 ± 4.2%.

Regarding `COc1ncnc(NS(=O)(=O)c2ccc(N)cc2)c1OC` [Sulfadoxine], the growth yield runs as follows: (40 h) 91 ± 9.4%; (72 h) 101 ± 2.6%.

In the case of `CC(=O)N(CC(O)CO)c1c(I)c(C(=O)NCC(O)CO)c(I)c(C(=O)NCC(O)CO)c1I` (centres undefined) [Iohexol], the growth yield reads like this: (40 h) 103 ± 1.3%; (72 h) 106 ± 1.1%.

`CO/N=C(\C(=O)N[C@@H]1C(=O)N2C(C(=O)OC(C)OC(C)=O)=C(COC(N)=O)CS[C@H]12)c1ccco1` (some centres undefined) [Cefuroxime axetil] had a growth yield (40 h) of 97.05 ± 0.16% and a growth yield (72 h) of 96.5 ± 1.7%.
